# From PubChem BioAssay (NCI)
# Compounds without any hit were thinned out: in the full panel of roughly 83,000, 20% have a hit.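 Each cell line was grown in a 96-well plate and treated with one concentration of compound for 48 hours. Values below 10 were considered active.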 Calls of active or inactive are those of the source.
# Test system: HL-60(TB) leukemia
# Assay: NCI-60 one-dose screen, 48 h (100 = growth as untreated, 0 = no growth, -100 = all killed)
# Details: 10 µM unless noted
row,Compound,growth
1,NC(=O)N/N=C\c1ccco1,102% (inactive)
2,Cc1ccnc(NC(c2ccccc2)c2ccc3cccnc3c2O)c1 (stereo not given),-2.23% (active)
3,COc1ccc(-c2nnc(SCC(=O)c3ccccc3)o2)cc1,80.5% (inactive)
4,CC(=O)CC(=O)N(C)C,114% (inactive)
5,O=C(O)CCCl,107% (inactive)
6,COc1cc(NCCCN(CC(C)C)CC(C)C)c2ncccc2c1,89.8% (inactive)
7,CCCCCCNC(=O)Nc1ccc2cc3ccc(NC(=O)NCCCCCC)cc3nc2c1,-49% (active)
8,O=C(CS(=O)c1oc(-c2cccs2)nc1S(=O)(=O)c1ccc(Br)cc1)c1ccccc1 (stereo not given),87.9% (inactive)
9,CCN(CC)CCCC(C)Nc1ccnc(/C=C/c2ccc(Cl)cc2)c1 (stereo not given),65.9% (inactive)
10,CC(c1ccccc1)N1C(=O)C(C2SC(=S)N(C(C)c3ccccc3)C2=O)SC1=S (stereo not given),78.2% (inactive)
11,O=C1Nc2ccccc2/C1=N/N1C(=O)CN(CCCl)C1=O,96.3% (inactive)
12,O=C(NCCOCCOCCOCCNC(=O)c1cc2c(o1)C(=O)c1ccccc1C2=O)NC12CC3CC(CC(C3)C1)C2,1.17% (active)
13,CCN(CC)CCCNC(=O)c1ccc(N)cc1,76.5% (inactive)
14,Cc1c(Cl)cccc1NCN1C(=O)c2ccccc2C1=O,113% (inactive)
15,Nc1cc(N)c(N=Nc2ccc(S(=O)(=O)O)cc2)cc1N=Nc1ccc(-c2ccc(N=Nc3ccc(O)c(C(=O)O)c3)cc2)cc1,111% (inactive)
16,N#CC1=C(N)Oc2c(ccc3ccccc23)C1c1cc2ccccc2n2nnnc12 (stereo not given),-32.7% (active)
17,O=C(Cn1nnc2ccccc21)N/N=C/c1c[nH]c2ccccc12,31.1% (inactive)
18,CN1CCOCCN(C)Cc2ccc3ccc(cc3c2)CN(C)CCOCCN(C)Cc2ccc3ccc(cc3c2)C1,20.7% (inactive)
19,Clc1ncnc2nc[nH]c12,101% (inactive)
20,O=C(Nc1ccc(F)cc1)Nc1ccc(Br)c(C(F)(F)F)c1,-41.9% (active)

row,Compound,growth
1,CN(C)CCN1C(=O)c2cccc3c(-c4ccc(-c5nc6c7ccccc7c7ccccc7c6[nH]5)cc4)ccc(c23)C1=O,90.7% (inactive)
2,NC(=O)Nc1ccc2ncnc(Nc3cccc(O)c3)c2c1,105% (inactive)
3,CCN(CC)CCN1C(=O)c2cccc3c(-c4ccc5c(c4)ncn5C4CCCCC4)ccc(c23)C1=O,-15.2% (active)
4,COc1ccc(-c2nnc(SCC(=O)Nc3ccc(C(=O)/C=C/c4cc(OC)c(OC)c(OC)c4)cc3)n2-c2ccccc2)cc1OC,46.1% [100 µM] (inactive)
5,Oc1ccc(-c2nc3ccc4[nH]ncc4c3c3c2CCCC3)c(F)c1,0.236% (active)
6,C=C1C(=O)O[C@H]2[C@H]1CC/C(COC(=O)NCc1ccc(Cn3c(=O)sn(-c4ccc(I)cc4)c3=O)cc1)=C\CC[C@@]1(C)O[C@@H]21,-32% (active)
7,COc1ccc2cc(-c3cc(OC)c(OC)c(OC)c3)c(=O)oc2c1,55.3% (inactive)
8,O=c1cc(-c2ccc(Cl)cc2)[nH]c2ccccc12,44.3% (inactive)
9,CCC(C)[C@H](NC(=O)NC(=O)NC(=O)CI)C(=O)OC (stereo not given in full),71.8% (inactive)
10,COc1cc(F)c(/C=C/c2cc(/C=C/c3cc(OC)c(OC)cc3F)n(-c3cc(F)cc(F)c3)n2)cc1OC,87.6% (inactive)
11,Cc1c(C(N)=O)sc2nc(C)n(/N=c3\scc(-c4ccccc4)n3Cc3ccccc3)c(=O)c12,-35.8% (active)
12,CCN(CC)CCCC(Cc1ccccc1)Nc1c2ccc(Cl)cc2nc2ccc(OC)cc12 (stereo not given),19.5% (inactive)
13,Cc1cc(C2=NNC(=O)Cc3cc4c(cc32)OCCO4)cc(C)c1N,21.6% (inactive)
14,Cc1[nH]n(C(N)=S)c(=O)c1N=Nc1ccc(F)c(Cl)c1,90.6% (inactive)
15,COc1cc(Cn2ncc3ccc(NC(=O)c4cc5ccccc5oc4=N)cc32)cc(OC)c1OC,64.8% (inactive)
16,C=C1C(=O)O[C@H]2[C@H]1CC/C(COC(=O)NCCCCNC(=O)OC/C1=C/CC[C@@]3(C)O[C@H]3[C@H]3OC(=O)C(=C)[C@@H]3CC1)=C\CC[C@@]1(C)O[C@@H]21,-50.7% (active)
17,N#CN1CC[C@H](C(=O)Nc2ncc(-c3ccncc3)s2)C1,-28.5% (active)
18,COc1ccc(-c2nc3ccccn3c2-c2nc3ccc(Cl)cc3[nH]2)cc1,74.8% (inactive)
19,O=C(c1nc2ccccc2[nH]1)C1C(c2cccc([N+](=O)[O-])c2)C2CC3CCCCC3N2[C@@]12C(=O)Nc1cc(Cl)ccc12 (stereo not given in full),4.05% (active)
20,CN1CCN(CC(=O)Nc2nc(-c3cccc(NS(=O)(=O)c4cccc5c(N(C)C)cccc45)c3)cs2)CC1,23.3% (inactive)
